According to PubChem BioAssay AID1224860 (National Center for Advancing Translational Sciences (NCATS), 2016):
Inconclusive results are not listed. Where a call stands in place of a potency, no number is given. Activity calls are given as the source filed them. The call rests on the fitted dose curve; in most records, active means well fitted cell-killing curve with a large enough effect; inconclusive means small, poorly fitted or top-dose-only effect; inactive means flat fitted curve, though single readings scatter.

Assay: Compound cytotoxicity measured by an ATP content assay as a counter-screen for lead compounds in human iPSC derived neural progenitor cells (hNPCs)
Settings: human iPSC-derived NPC viability, ATP luminescence; series mostly up to 46.1 µM
Protocol: National Center for Advancing Translational Sciences [NCATS] Johns Hopkins University School of Medicine Florida State University Assay Overview: Many compounds can cause cytotoxicity at high compound concentrations. […] The compound cytotoxicity may also cause side effects or toxicity in human. Thus, the compound cytotoxicity needs to be measured in each cell type and each compound incubation time - same as these in the compound screening assay. The compound cytotoxicity can be measured by cell viability assays such as the ATP content assay. We use an ATP content assay kit for cell viability measurement. It measures ATP content (level) in human iPSC derived neural progenitor cells (hNPCs) using a luminescence readout that is proportional to viable cell numbers. Decrease in the luminescence signal after the compound treatment indicates reduced cell viability and cell death caused by compound treatment.
Assay Protocol Summary: The medium for hNPCs consists of DMEM/F12, N2 supplement (ThermoFisher, Cat.# 17502048), NEAA (ThermoFisher, Cat. # 11140050), 2 ug/ml heparin, 2 uM cyclopamine, and B27 (ThermoFisher, Cat. # 17504044). The ATP content assay kit (PerkinElmer, Cat.# 6016731) was used to determine cell viability. The reagent was reconstituted and prepared as described by the manufacturer. Cells were seeded in 384- or 1536-well assay plates and cultured at 37 C with 5% CO2 for 16 to 20 hours. The typical cell seeding density in the 1536-well plate assay is 350 cells/well in 3 ul medium for hNPCs in the tissue cultured treated/PDL coated plates. Compounds were added to cells and incubated for a specific time such as 6, 24, or 72 hours before addition of the reagent mixture of the ATP content assay kit at 1:1 ratio. After incubation at room temperature for 10 minutes, the luminescence intensity in assay plates was measured using a ViewLux plate reader (PerkinElmer). […] The percentage inhibitions of the decreased cell viability by small molecules were then calculated that indicate compound cytotoxicity.

Compound | Potency
Cc1ccc(O)c(N=Nc2ccccc2)n1 | 4.35 µM (active)
NC(N)=NN=C(/C=C/c1ccc([N+](=O)[O-])o1)/C=C/c1ccc([N+](=O)[O-])o1 | 1.95 µM (active)
O=S(=O)(O)CCSSCCS(=O)(=O)O | inactive
CC[C@]1(O)C[C@H]2CN(CCc3c([nH]c4ccccc34)[C@@](C(=O)OC)(c3cc4c(cc3OC)N(C=O)[C@H]3[C@@](O)(C(=O)OC)[C@H](OC(C)=O)[C@]5(CC)C=CCN6CC[C@]43[C@@H]65)C2)C1 | inactive
C[C@@H](N)c1ccc(C(=O)Nc2ccnc3[nH]ccc23)cc1 | inactive
CCCCCCCC/C=C/C(=O)O | inactive
CCCCCNC(=O)N1CCC(CN(Cc2ccc(Cl)cc2)Cc2ccc([N+](=O)[O-])s2)C1 (stereo not given) | inactive
CCC(C(=O)O)c1ccc(N2Cc3ccccc3C2=O)cc1 (stereo not given) | inactive
C=CCCCCCCCCC(=O)O | inactive
CCOCCOC(=O)/C=C/c1ccc(OC)cc1 | inactive
CC(C)OC(=O)CCCC=CC[C@@H]1[C@H](C=C[C@@H](O)COc2cccc(C(F)(F)F)c2)[C@H](O)C[C@@H]1O | inactive
O=C(Nc1ncc([N+](=O)[O-])s1)c1cccs1 | inactive
Cc1csc(NC(=O)c2sc3nc4c(c(C(F)(F)F)c3c2N)CCC4)n1 | 1.95 µM (active)
CC(=C(CCOC(=O)C(C)C)SSC(CCOC(=O)C(C)C)=C(C)N(C=O)Cc1cnc(C)nc1N)N(C=O)Cc1cnc(C)nc1N | inactive
CNC(=O)c1ccccc1Sc1ccc2c(/C=C/c3ccccn3)n[nH]c2c1 | 7.74 µM (active)
Oc1cc(O)cc(/C=C/c2ccc(O)c(O)c2)c1 | 7.74 µM (active)
O=C(OCc1ccccc1)c1ccc(O)cc1 | inactive
Cc1c(C(=O)O)c(O)cc2c1C(=O)c1c(O)c([C@@H]3O[C@H](CO)[C@@H](O)[C@H](O)[C@H]3O)c(O)c(O)c1C2=O | inactive
CCCCCCOc1ccccc1C(N)=O | inactive
CC(=O)Nc1ccc([C@H](C)C(=O)Nc2ncc(C(C)C)s2)cc1 | inactive

Compound | Potency
NC(=O)c1cccc2[nH]c(-c3ccc([C@H]4CCCN4)cc3F)nc12 | 4.35 µM (active)
O=C(O)Cc1ccc(-c2ccccc2)cc1 | inactive
COc1ccc2nc(NC(=O)Nc3ccccc3)sc2c1 | 7.74 µM (active)
[O-][n+]1ccccc1SSc1cccc[n+]1[O-] | 0.112 µM (active)
O=C1NC(=O)C(=Cc2ccc(-c3ccc(F)cc3)o2)S1 | inactive
CN(C)c1cc(NC(=O)CNC(C)(C)C)c(O)c2c1C[C@@H]1C[C@H]3[C@H](N(C)C)C(=O)C(C(N)=O)=C(O)[C@@]3(O)C(=O)C1=C2O | inactive
CC(C(=O)O)c1ccc(-c2ccccc2)c(F)c1 (stereo not given) | inactive
COc1ccc(-c2cc(=S)ss2)cc1 | inactive
C[C@@H]1CCN(C(=O)CC#N)C[C@H]1N(C)c1ncnc2[nH]ccc12 | inactive
CN(C)c1ccc2cc(C(=O)N[C@@H](CCCN=C(N)CCl)C(=O)NCc3ccccc3)ccc2c1 | inactive
CN(C)CCCSc1ccccc1NC(=O)/C=C/c1ccccc1 | inactive
Nc1cc(C(F)(F)F)ccc1S | 19.5 µM (active)
O=C1C(Cl)=C(NCCN2CCOCC2)C(=O)c2ncccc21 | 1.73 µM (active)
CN1CC(=O)N2C(Cc3c([nH]c4ccccc34)[C@H]2c2ccc3c(c2)OCO3)C1=O (stereo not given in full) | inactive
CC1=C(CO)C(=O)O[C@@H]([C@@H](C)[C@H]2CC[C@H]3[C@@H]4C[C@H]5O[C@]56[C@@H](O)C=CC(=O)[C@]6(C)[C@@H]4CC[C@]23C)C1 | inactive
O=c1oc2cc(O)ccc2s1 | inactive
O=C(O)c1ccccc1NCCc1ccccc1 | inactive
CCOC1OC(=O)C[C@H]1NC(=O)[C@@H]1CCCN1C(=O)[C@@H](NC(=O)c1ccc(N)c(Cl)c1)C(C)(C)C (stereo not given in full) | inactive
CCCS(=O)c1ccc2nc(NC(=O)OC)[nH]c2c1 (stereo not given) | inactive
O=C(/C=C/c1ccc(O)cc1)c1ccc(O)cc1O | inactive
